Screening data as filed in PubChem.
Shown are actives, neighbours in structure and some others; about 2.4% of the full set was active somewhere.
POLI inh: inhibitors of human DNA polymerase iota; Q9UNA4; Pol iota fluorescent replication assay, 10 min; Potency, µM (titrated, usually from 115 µM), inactives show top-dose activity, negative = inhibition, usual class: inhibitors; hit rate 1% among 390,000; AID 588590
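Pol iota at 10 nM preincubated 15 min with compounds at room temperature; reaction started with fluorescent substrate, 50 nM final. Fluorescence read kinetically at 0 and 10 min; buffer-only wells as negative control.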
POLH inh: DNA polymerase eta (human) inhibition. recombinant Pol eta, fluorescent DNA replication assay. AID 588591. Potency, µM (doses to about 114 µM), without a hit: at the top dose activity change, negative = inhibition, actives largely listed as inhibitors. hit rate 1.2% among 390,000. Q9Y253; further: on the % scale 0 is the no-effect control and ±100 the full control effect
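Fluorescent replication assay: 50 nM final substrate added after a 15 min room-temperature compound preincubation with 10 nM enzyme. Signal taken at 0 min and again at 10 min.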
Pol kappa inh: DNA polymerase kappa (human) inhibition | Q9UBT6 | purified Pol kappa, fluorescent DNA synthesis assay, 10 min | Potency, µM (doses to about 107 µM), for the others: top-dose activity, negative = inhibition, hits mostly inhibitors | hit rate 0.53% among 400,000; further: on the % scale 0 is the no-effect control and ±100 the full control effect
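Activity was followed as the change in fluorescence between reads at 0 and 10 min after starting the reaction with 50 nM substrate. Beforehand, 10 nM polymerase had been preincubated with compound for 15 min at room temperature.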
FEN1 inhibitor: inhibitors of human flap endonuclease 1; P39748; Recombinant FEN1 flap cleavage, fluorescence, 15 min; Potency, µM (titrated, usually from 114 µM), for inactives: at the highest dose activity change, negative = inhibition, hits mostly inhibitors; hit rate 0.35% among 390,000; AID 588795; further: on the % scale 0 is the no-effect control and ±100 the full control effect; nearly all actives have a fitted effect of over 65% in size
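With each library titrated from low to high concentration, compounds met 10 nM FEN1 for 15 min at room temperature before 50 nM substrate was added; readings at 0 and 15 min fed four-parameter Hill curve fits.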
TDP1 inh: inhibitors of human tyrosyl-DNA phosphodiesterase TDP1; Q9NUW8; recombinant TDP1, AlphaScreen DNA substrate cleavage; Potency, µM (highest dose often 130 µM), for the others: top-dose activity change, negative = inhibition, hits mostly inhibitors; hit rate 0.28% among 350,000; further: on the % scale 0 is the no-effect control and ±100 the full control effect; nearly all actives have a fitted effect of over 40% in size
Target sequence (Q9NUW8 whole entry, looked up): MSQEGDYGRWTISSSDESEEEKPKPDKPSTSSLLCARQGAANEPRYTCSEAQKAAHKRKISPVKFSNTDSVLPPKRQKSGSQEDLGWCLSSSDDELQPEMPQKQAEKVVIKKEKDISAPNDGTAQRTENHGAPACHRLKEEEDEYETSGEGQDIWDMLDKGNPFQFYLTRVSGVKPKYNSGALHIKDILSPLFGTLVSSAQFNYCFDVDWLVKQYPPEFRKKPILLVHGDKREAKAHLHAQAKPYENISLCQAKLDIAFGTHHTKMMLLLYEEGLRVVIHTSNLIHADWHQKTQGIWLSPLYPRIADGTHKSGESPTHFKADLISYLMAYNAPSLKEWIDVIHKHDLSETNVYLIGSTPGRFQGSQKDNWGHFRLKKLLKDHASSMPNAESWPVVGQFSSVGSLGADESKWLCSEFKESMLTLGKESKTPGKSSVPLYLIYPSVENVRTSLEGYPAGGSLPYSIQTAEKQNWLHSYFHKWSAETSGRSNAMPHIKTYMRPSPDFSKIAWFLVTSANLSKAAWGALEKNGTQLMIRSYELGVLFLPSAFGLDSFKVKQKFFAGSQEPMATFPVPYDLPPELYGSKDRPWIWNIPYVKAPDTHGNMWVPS
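AlphaScreen read-out: signal falls as enzyme removes the 3' tyrosine-FITC from a 5'-biotinylated DNA oligo (15 nM, 5 min, RT). Enzyme was E. coli-made recombinant Tdp1 at 1 nM, exposed to compound for 15 min beforehand; beads 10 ug/ml, 10 min.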
POLB inh: DNA polymerase beta (human) inhibition; P06746; Potency, µM (titrated, usually from 114 µM), for the others: top-dose activity change, negative = inhibition, hits mostly inhibitors; Pol beta primer extension/strand displacement, fluorescence kinetic; hit rate 1.3% among 340,000; further: on the % scale 0 is the no-effect control and ±100 the full control effect
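Values derive from four-parameter Hill fits of normalized kinetic data: reads at 0 and 10 min following addition of 50 nM substrate to 10 nM Pol beta preincubated 15 min with compound.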
Numbers without * were called inactive; [ ] = remark or other dose. The call rests on the fitted dose curve; in most records, active means well fitted curve in the direction sought with a large enough effect; inconclusive means small, poorly fitted or top-dose-only effect, or another doubt; inactive means no such curve, though single readings can be large; an effect the other way counts as inactive or inconclusive. Potency means the concentration at half of the fitted maximal effect.

`COc1cccc(-c2nc3c(c(SCC(=O)N4CCOCC4)n2)Cc2c(CO)cnc(C)c2O3)c1` gave POLI inh 79.4µM*, POLH inh -13.7%, Pol kappa inh -37.7%, FEN1 inhibitor inconclusive, TDP1 inh 5.2% and POLB inh -9.4%.
`COc1ccc(OC)c(/C=C2\SC(=S)N(C(C(=O)O)c3ccccc3)C2=O)c1` (stereo unspecified) gave POLI inh 20.9%, POLH inh inconclusive, Pol kappa inh 1.5%, FEN1 inhibitor -22.7%, TDP1 inh 5.0% and POLB inh 1.1%.
Screening COc1ccc(C2Nc3ccccc3C(=O)N2Cc2ccccc2C(F)(F)F)cc1COc1ccc(NC(C)=O)cc1 (stereo unspecified) returned TDP1 inh -13.5%.
`CCn1c(C)nc2cc(C(=O)N/N=C/c3ccccc3)ccc21` gave POLI inh 19.8%, POLH inh 3.5%, Pol kappa inh -7.9%, FEN1 inhibitor -2.2%, TDP1 inh 2.5% and POLB inh -14.2%.
COc1ccccc1Nc1nnc(SCC(=O)N2CCCC2=O)s1 was read as POLI inh 26.5%, POLH inh -2.3%, Pol kappa inh 5.5%, FEN1 inhibitor -3.2%, TDP1 inh -3.8% and POLB inh 7.7%.
For CC(=O)Nc1ccc(/C=C/c2sc3ccccc3[n+]2CCCCI)cc1 the results were POLI inh 79.4µM*, Pol kappa inh 44.7µM* and FEN1 inhibitor inconclusive.
Screening CCCCNC(=O)C1CCC(Cn2c(=O)c3sccc3n(Cc3ccccc3)c2=O)CC1 (stereo unspecified) returned POLI inh -11.5%, POLH inh -9.8%, Pol kappa inh -0.3%, FEN1 inhibitor -5.7%, TDP1 inh -1.9% and POLB inh 25.3%.
For CC[C@]12c3[nH]c4cc(CCC(=O)N(C)C)ccc4c3CCN1C(=O)[C@@H](CC(=O)NCCC1=CCCCC1)C[C@@H]2C(=O)N1CCN(C(=O)c2ccco2)CC1 the results were POLI inh 39.9%, POLH inh -17.3%, Pol kappa inh 5.1%, FEN1 inhibitor -3.4% and TDP1 inh 0.4%[56.1 µM].
`C(=NN=C(NN=Cc1cccs1)NN=Cc1cccs1)c1cccs1` gave POLI inh 79.4µM*, POLH inh -5.6%, Pol kappa inh -3.2% and FEN1 inhibitor inconclusive.
For CC1CCN(S(=O)(=O)c2ccc3c(ccc(=O)n3CC(=O)Nc3cccc(F)c3)c2)CC1 the results were POLI inh 16.5%, POLH inh -8.4%, Pol kappa inh -1.9%[60.1 µM], FEN1 inhibitor 12.6%, TDP1 inh 0.0% and POLB inh -21.1%.
Screening COc1ccc(CCNC(=O)C2=C(C)C(=O)OC23CCCCC3)c(OC)c1OC returned POLI inh 0.0%, Pol kappa inh -15.2%, FEN1 inhibitor -3.2%, TDP1 inh 1.2% and POLB inh 32.1%.
Screening O=C(Nc1cccc(-c2cscn2)c1)C1CCN(Cc2ccc(CO)o2)CC1 returned POLI inh 50.1µM*, POLH inh 2.5%, Pol kappa inh inconclusive, FEN1 inhibitor 8.6%, TDP1 inh 0.6% and POLB inh 16.3%.
Screening CCCOC(=O)C1=C(C)N(C)C(=O)NC1c1cc2c(cc1[N+](=O)[O-])OCO2 (stereo unspecified) returned POLI inh 4.47µM*, POLH inh -7.6%, Pol kappa inh 79.4µM*, FEN1 inhibitor 0.3%, TDP1 inh -5.1% and POLB inh inconclusive.
Screening O=Cc1ccccc1-c1cn(CN2C(=O)c3ccccc3C2=O)nn1 returned POLI inh 7.5%, POLH inh -12.2%, Pol kappa inh -13.7%, FEN1 inhibitor 9.6% and POLB inh -8.6%.
`Cc1cc(C)cc(NC(=O)CCn2cnc3ccccc3c2=O)c1` gave POLI inh -26.5%, POLH inh 7.3%, Pol kappa inh -8.5%[60.1 µM], FEN1 inhibitor 20.2%, TDP1 inh -2.2% and POLB inh inconclusive.
`CCc1ccc(/C=C2\SC(=S)N(CCCC(=O)Nc3ccccc3C(=O)O)C2=O)cc1` gave POLI inh 70.8µM*, POLH inh inconclusive, Pol kappa inh 5.3%, FEN1 inhibitor -2.3%, TDP1 inh 8.6% and POLB inh inconclusive.
`O=C(NNC(=O)c1ccccc1C(F)(F)F)c1csc(N2CCOCC2)n1` gave POLI inh -8.5%, POLH inh -7.3%, Pol kappa inh -8.4%, FEN1 inhibitor 0.4%, TDP1 inh 5.1% and POLB inh -17.7%.
O=[N+]([O-])c1ccc(Sc2ccncn2)c([N+](=O)[O-])c1 was read as POLH inh 50.1µM*.
For CCOC(=O)[C@H]1[C@H]2COc3ccc(Cl)cc3[C@@H]2N2C(=O)c3ccc(Cl)cc3NC(=O)[C@@]12C the results were POLI inh -8.2%, POLH inh -10.9%, Pol kappa inh -12.6%, FEN1 inhibitor -18.8% and TDP1 inh 2.9%.
CCCCCCC/C=C\CCCCCCCCC(=O)O was read as POLI inh 28.2µM*, POLH inh inconclusive, Pol kappa inh inconclusive, TDP1 inh -12.4%[56.1 µM] and POLB inh inconclusive.
Screening O=C(O)C1C2C=CC(C2)C1C(=O)NCc1ccccc1F (stereo unspecified) returned POLI inh 4.9%, POLH inh 2.2%, Pol kappa inh -12.8%, FEN1 inhibitor 19.2% and POLB inh 0.3%.
For O=C1c2cccc3cccc(c23)C(=O)N1Cc1cccnc1 the results were POLI inh 109.4%, POLH inh -15.1%, Pol kappa inh 0.3%, FEN1 inhibitor 1.7%, TDP1 inh -1.4% and POLB inh -0.6%.
`CCc1cccc(NC(=O)C2CCC(CNS(=O)(=O)c3ccc4c(c3)CCCC(=O)N4)CC2)c1` (stereo unspecified) gave POLI inh 8.7%, POLH inh -20.3%, Pol kappa inh -25.0%, FEN1 inhibitor -1.8%, TDP1 inh 7.9% and POLB inh -9.4%.
`CNC(=S)N/N=C/c1ccc(-c2cccc(C(=O)O)c2)o1` gave POLI inh 47.8%, POLH inh -10.4%, Pol kappa inh -24.5%, FEN1 inhibitor 0.3%, TDP1 inh -8.8% and POLB inh -12.7%.
CN(C)/C=C/C(=O)/C=C/c1cn(-c2ncc(C(F)(F)F)cc2Cl)c2ccccc12 was read as POLI inh 8.4%, POLH inh -16.9%, Pol kappa inh -20.8%, FEN1 inhibitor -12.4%, TDP1 inh 2.8% and POLB inh 25.1µM*.
Screening Cc1nn(C)cc1C1C(C#N)=C(N)N(c2cccnc2)C2=C1C(=O)CCC2 (stereo unspecified) returned POLI inh 220.4%, POLH inh -13.3%, Pol kappa inh -10.1%, FEN1 inhibitor -1.9%, TDP1 inh 3.2% and POLB inh 37.5%.
Screening CC1=C(C(N)=O)C(c2cccs2)n2nc(-c3cccc(C)c3)nc2N1 (stereo unspecified) returned POLI inh 11.3%, POLH inh 6.6%, Pol kappa inh -9.4%, FEN1 inhibitor -0.3%, TDP1 inh 4.9% and POLB inh 25.6%.
COc1cc(C(C)=O)ccc1OCc1cn(CC(=O)c2ccc(O)cc2)nn1 was read as POLI inh 4.47µM*, POLH inh -19.2%, Pol kappa inh -7.9% and FEN1 inhibitor inconclusive.
